In PubChem BioAssay AID720526 (National Center for Advancing Translational Sciences (NCATS), 2013):
Inconclusive results are not listed. Calls of active or inactive are those of the source. Calls follow the shape of the dose curve; as a rule, active = well fitted activation curve with a large enough effect; inconclusive = small, poorly fitted or top-dose-only effect; inactive = no such curve, though single readings can be large or run the other way.

experiment: qHTS Assay for NPC1 Promoter Activators: Hit Validation Using Renila Luciferase Read-Out for NPC1; settings: Huh7 NPC1 promoter-luciferase reporter, luminescence, 24 h; series mostly up to 76.9 µM; activity change, positive = activation: at the top concentration; as to activity change, positive = activation: % of control where 0% means no effect
Outline: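 Luciferase reporter read-out: promoter activation measured by luminescence after 10 min with detection reagent at room temperature. Cells were Huh7 with a stable NPC promoter-luciferase construct, treated 24 h at 37 deg C.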
Potency is read from the fitted curve at half-maximal effect.

Activity change, positive = activation, inactive:
C=CCc1ccc(OCCOCCNCCOC)c(OC)c1 -23.8%, COc1ccc(C(=O)OCC(=O)N2CCCC2=O)c(OC)c1 -4.88%, CCN(Cc1nc2cc(Cl)ccc2c(=O)[nH]1)C(=O)C1CC(=O)N(c2cccc3ccccc23)C1 (stereo not drawn) 13.5%, COc1ccccc1CNC(=O)COc1ccc(C)cc1 8.49%, Cc1ccc(C(=O)c2cncc(Br)c2)cc1 -4.32%, Cc1[nH]n(-c2cccc3ccccc23)c(=O)c1/C=N/c1sc2c(c1C#N)CCC2 -5.9%, NC(=O)COC(=O)c1ccc2noc(-c3ccccc3)c2c1 0.358%, CN(C)/C=N/c1c(C#N)cnn1-c1nc2ccccc2s1 -0.131%, O=C(CCCOc1ccc(Cl)cc1)N1CCCCC1 -10.6%, O=C(CSc1nnc(-c2csc3c2CCCC3)o1)Nc1ccccc1 -80.6%, COc1ccccc1NC(=S)NCc1ccc(Cl)cc1 5.09%, COc1cccc(CNC(=O)CN(c2cc(C)cc(C)c2)S(=O)(=O)c2c(C)noc2C)c1 7.09%, CC(=O)NC(CCCN1C(=O)c2ccccc2C1=O)c1nnn(C)n1 (stereo not drawn) -17.1%, C=CCOC(=O)N1CCN(c2cccc(C(F)(F)F)c2)CC1 -3.15%, Cc1cccc(NC(=O)CSc2nc3ccccc3o2)c1 -16.9%, O=CN1CCN(C(=O)c2ccccc2Cl)CC1 -1.02%, CCOC(=O)c1csc(COc2ccc(OC)cc2)n1 -7.41%, Cc1nc(-c2ccc(S(=O)(=O)Oc3ccc(Cl)cc3Cl)s2)cs1 -47.3%, COC(=O)c1sccc1NC(=S)OC 5.09%, Cc1ccc(C(=O)Nc2ccc(N3CCN(C)CC3)nc2)cc1 -9.22%, Cc1ccc(NC(=O)c2cccc(N3C(=O)CCC3=O)c2)nc1 -4.36%, CC(=O)c1cccc(NC(=O)N2CCOCC2)c1 -6.02%, Cc1nnc2n(c1=O)N=C(c1ccc(Cl)cc1)CS2 11.5%, COc1ccc(NC(=O)CSc2ccc([N+](=O)[O-])cc2)cc1S(=O)(=O)N1CCOCC1 7.39%, CNC(=O)Cn1nc(C)c2ccccc2c1=O -12.4%, CCCC(C)NC(=O)c1ccc(OCc2ccc(Cl)cc2)c(OC)c1 (stereo not drawn) -13.6%, CC(=O)Nc1nnc(SCC(=O)NCCOc2ccccc2)s1 3.94%, Cc1nc(-c2ccccn2)sc1C(=O)Nc1ccc(F)cc1F -4.57%, O=C(CN1C(=O)COc2ccc(Cl)cc21)NCC1CCCO1 (stereo not drawn) 2.71%, CC(=O)[C@@H]1[C@@H](C(=O)c2ccc(C)cc2)[C@]2(C(=O)Nc3ccccc32)[C@H]2C=Cc3cc(F)ccc3N12 6.88%, O=C(CCNC(=O)c1ccc(Br)o1)NCc1ccc(Cl)cc1 2.26%, CCCN(CCC)CCCNC(=O)c1cc2cc3ccc(Cl)cc3nc2o1 -34%, CC(C)CC(=O)N1CCN(c2ccc(NC(=O)c3ccco3)cc2)CC1 9.56%, CCOC(=O)C1(Cc2cccc(Cl)c2)CCCN(C(=O)CCSC)C1 (stereo not drawn) -3%, COc1ccc(-c2csc(Nc3ncccn3)n2)cc1C 5.9%

Potency, active:
COc1ccccc1N(C(=O)c1snc(C(N)=O)c1N)C(C(=O)NC1CCCCC1)c1cccc(OC)c1OC (stereo not drawn) 11.6 µM, N#C/C(=C\c1ccc[nH]1)C(=O)Nc1ccccc1Cl 23.2 µM, COc1ccc([N+](=O)[O-])cc1COc1ccc2c(-c3ccccc3)cc(=O)oc2c1 1.46 µM
